3T3 cytotox: Cytotoxic Profiling in NIH 3T3 Cell Line of Diverse Libraries Using Quantitative High-Throughput Screening. Potency, µM (doses to about 96.7 µM), for inactives: top-dose activity change, negative = cytotoxicity, most hits filed as inhibitors. hit rate 4.3% among 94,000. NIH 3T3 viability, CellTiter-Glo ATP luminescence, 48-72 h; note: nearly all actives have a fitted effect of over 55% in size
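Cytotoxicity was measured by CellTiter-Glo ATP luminescence after 48 or 72 h compound exposure at 37 °C. Mouse NIH 3T3 fibroblasts were seeded at 400 cells/well and dosed by 23 nL pin transfer.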
hNpr1 antagonist: Natriuretic polypeptide receptor (hNpr1) antagonism - Primary qHTS. HEK293 hNpr1 GloSensor cGMP, ANP-stimulated luminescence. Atrial natriuretic peptide receptor 1 (Homo sapiens), P16066. Potency, µM (top dose mostly 46.3 µM), inactives show top-dose activity change, negative = inhibition, usual class: inhibitors. hit rate 1.6% among 76,000; calls by dose curve; note: nearly all actives have a fitted effect of over 60% in size
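Compound pre-incubated 30 min at room temperature on GloSensor-loaded HEK293 cells stably carrying hNpr1 and the pGS-40F cGMP biosensor. Stimulation uses hNppA at 0.1 nM final; luminescence is taken at baseline and 20 min post-agonist.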
HEK293 tox: Cytotoxic Profiling in HEK 293 Cell Line of Diverse Libraries Using Quantitative High-Throughput Screening; HEK 293 viability, ATP luminescence (CellTiter-Glo), 48-72 h; hit rate 6.6% among 94,000; Potency, µM (top dose mostly 115 µM), inactives show top-dose activity change, negative = cytotoxicity, hits mostly inhibitors; note: nearly all actives have a fitted effect of over 60% in size
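qHTS cytotoxicity; HEK 293, 250 cells/well; compound pinned; 48 or 72 hr, 37 degree Celsius, 5% CO2, 95% humidity; CellTiter-Glo, 10 min RT; luminescence (ATP).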
FLuc inh: Firefly luciferase inhibition profiling of diverse chemical library using quantitative high-throughput screening | Luciferin 4-monooxygenase (Photinus pyralis), P08659 | purified P. pyralis luciferase, luminescence, biochemical | Potency, µM (top dose mostly 115 µM), most hits filed as inhibitors | hit rate 2.5% among 76,000 | AID 1347043, 2019; note: nearly all actives have a fitted effect of over 65% in size
Target sequence (P08659 whole entry, looked up): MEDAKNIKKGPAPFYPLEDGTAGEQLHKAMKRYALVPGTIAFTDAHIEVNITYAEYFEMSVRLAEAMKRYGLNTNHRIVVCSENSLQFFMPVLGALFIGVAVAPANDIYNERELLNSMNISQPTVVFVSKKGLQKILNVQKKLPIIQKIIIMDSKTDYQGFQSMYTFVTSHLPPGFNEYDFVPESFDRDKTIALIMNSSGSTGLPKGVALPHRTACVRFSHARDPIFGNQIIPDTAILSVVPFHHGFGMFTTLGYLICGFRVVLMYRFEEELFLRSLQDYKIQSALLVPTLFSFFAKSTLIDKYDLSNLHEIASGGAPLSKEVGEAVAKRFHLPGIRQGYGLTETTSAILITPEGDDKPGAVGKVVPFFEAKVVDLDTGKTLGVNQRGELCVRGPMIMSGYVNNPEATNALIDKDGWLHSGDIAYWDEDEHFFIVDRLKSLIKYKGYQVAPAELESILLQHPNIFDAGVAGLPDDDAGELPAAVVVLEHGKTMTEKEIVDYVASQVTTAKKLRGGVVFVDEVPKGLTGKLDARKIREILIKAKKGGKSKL
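Purified 10nM P. pyralis luciferase with 10uM D-luciferin and 10uM ATP in 50mM Tris acetate pH 7.5, 10mM Mg acetate, 0.01% Tween-20, 0.05% BSA. qHTS titration; luminescence read by CCD imager.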
An asterisk follows results filed as active; i = inactive; ? = inconclusive; · = no result given; [ ] = remark or other dose. In the library only some 11% were active in any assay of this set; here they are far more common. Unless noted, calls come from the whole dose curve; as a rule, active = well fitted curve in the direction sought with a large enough effect; inconclusive = small, poorly fitted or top-dose-only effect, or another doubt; inactive = no such curve, though single readings can be large; an effect the other way counts as inactive or inconclusive. % is set by controls: 0 for no effect and ±100 for the full control effect; potency is the fitted concentration of half-maximal effect.

SMILES | 3T3 cytotox | hNpr1 antagonist | HEK293 tox | FLuc inh
Cc1ncoc1C(=O)NC1CC(C)(C)Cc2nc(C(C)(C)C)ncc21 (stereo not drawn) | 3% | 1% | 1% | i
COC(=O)CNC(=O)c1nc(-c2ccc(Cl)cc2)c2ccccn12 | ? | 17%[70.6 µM] | -19%[172 µM] | ?
O=C1Nc2ccccc2CN(Cc2ccc(Cl)cc2)C12CCNCC2 | 14µM* | -16% | 20µM* | i
CC(C)NC(=O)N1CCN(c2nccc(Nc3ccccc3Cl)n2)CC1 | 35µM* | · | ? | ·
CC1(C)[C@H](Cc2cc(CCO)on2)C[C@@H]1NCc1ccncc1 | ? | -28%[70.6 µM] | ? | i
COc1cccc(CNC(=O)c2nnn3cc(C)[nH]c(=O)c23)c1 | -15% | 2% | 12% | i
Cc1cccc(-n2nc(C)c(CCC(=O)N(C)C(C)C)c2Oc2ccccc2)c1 | 16µM* | -27% | 40µM* | i
COc1ccc(-c2nnc(C[C@@H]3C[C@@H](C(C)C)[C@H](CNCc4ccco4)C=C3C)o2)cc1 | ? | ? | 45µM* | i
COC(=O)[C@@H]1Cc2nc[nH]c2CN1C1CCOCC1 | -8%[230 µM] | 6%[70.6 µM] | -11%[230 µM] | i
N#Cc1cccc(CN2C[C@@H](CO)[C@H](NC(=O)c3ccccc3)C2)c1 | 5µM* | -2% | ? | i
NCCc1noc(Cc2ccccc2)n1 | -1% | 0% | 13% | i
COc1cccc(-c2cc3c(=O)n(CCNC(=O)Cc4cccc(F)c4)ccn3n2)c1 | ? | -3% | ? | 11µM*
CC(C)C(=O)N1CCC2(CC1)OC(=O)N(Cc1ccccc1C#N)C2(C)c1ccccc1 (stereo not drawn) | ? | -3%[70.6 µM] | -9%[172 µM] | i
O=C(NCc1cccs1)C1CCCN(c2ccnc3ccnn23)C1 (stereo not drawn) | ? | · | 89µM* | ·
COc1ccc(CCC(=O)N2CCC(Cc3nc(C4CCOCC4)no3)CC2)cc1 | -25% | 6% | ? | i
COCCNC(=O)[C@H]1C[C@H](Oc2ccccc2)CN1Cc1cccc(C)c1 | -24% | 0% | 13µM* | i
CN1C[C@@H](NC(=O)c2ccccn2)C[C@H]1c1nc(-c2cccnc2)no1 | i | 1%[70.6 µM] | 2%[172 µM] | i
O=C(CC(c1cccc2c1OCO2)c1c[nH]c2ccccc12)NCc1ccccc1 (stereo not drawn) | ? | -20% | ? | i
O=C(NCc1cn[nH]c1-c1ccc(F)cc1)C1COc2ccccc2C1 (stereo not drawn) | -12% | -14% | ? | i
Cc1ccc(C2Cn3cnc(C(=O)N4CCC(C(=O)NC(C)c5ccccc5)CC4)c3CO2)cc1 (stereo not drawn) | -3% | 5% | -9% | 28µM*
O=C1CCN(Cc2ccncc2)CCCC(C(=O)NCCN2CCC(N3CCCCC3)CC2)CCN1 (stereo not drawn) | 1% | 2% | -10% | i
C1=CC[C@H]2CN(c3nccc(-c4ccccn4)n3)C[C@H]2C1 | ? | -13% | 45µM* | i
Cc1ccsc1C(=O)N1CCC(n2cc(-c3nc(-c4ccccc4)no3)nn2)CC1 | -28% | ? | 40µM* | i
COc1ccc(Cl)cc1-c1ccc2c(c1)C(=O)N1CC[C@H](NC(=O)NC(C)C)[C@H]1C(=O)N2 | -26% | 2% | ? | i
CC(C)CNC(=O)N1CC(Oc2ccc(-c3nc(-c4ccccc4)no3)cc2)C1 | -27% | 0.5µM* | ? | i
SMILES | 3T3 cytotox | hNpr1 antagonist | HEK293 tox | FLuc inh
CCNC(=O)[C@@H]1C[C@H](NC(=O)CCc2ccccc2)CN1Cc1cnc[nH]1 | i | 1% | 3% | i
COCc1nc(CCNC(=O)c2cc(C)n(C)n2)no1 | i | 8% | 0% | i
COc1ccc(CN2CCCCC23Cc2ccccc2CNC3=O)cc1F (stereo not drawn) | -18% | · | ? | ·
O=C(C[C@@H]1CCNC[C@@H]1Cc1cc(COc2ccccc2)on1)N1CCC(Cc2ccccc2)CC1 | 28µM* | -17% | 25µM* | i
COc1ccccc1-c1[nH]nc2ncc(C(=O)NCCc3ccccn3)nc12 | ? | -2%[70.6 µM] | 63µM* | i
COCCNC(=O)C(C)[C@@H]1CCc2c(C)cc(OCC(=O)O)c(C)c2C1 (stereo partly drawn) | -8%[138 µM] | 4%[70.6 µM] | i | i
COc1ccc(CN2CCc3nc(C(=O)NCc4cccc(F)c4)oc3CC2)cc1 | ? | -29%[70.6 µM] | ? | i
CC(c1ccc(-c2ccc(N(C)C)nn2)cc1)N(C)C (stereo not drawn) | -11% | ? | 3% | 16µM*
O=C(Cc1ccc(F)cc1)N1CCCN(c2ccc3nnc(-c4ccccc4)n3n2)CC1 | -25% | · | -15% | ·
C=CCNC(=O)[C@@H]1Cc2cn(CC3CC3)c3cccc(c23)[C@H](CC(C)C)N1 | ? | -16%[70.6 µM] | 50µM* | i
C[S+](=O)([O-])c1ccc(-c2nnc3ccc(C(=O)NCc4cccs4)cn23)cc1 | -22% | · | 0% | ·
COc1cc(CNc2nccc3c(=O)cc(N4CCOCC4)oc23)cc(OC)c1 | 89µM* | -2%[70.6 µM] | -14%[172 µM] | i
CC(=O)c1ccc(NC(=O)c2cc3n(n2)CC(c2ccc(Br)cc2)OC3)cc1 (stereo not drawn) | -13% | ? | ? | i
N#Cc1cccc(CN2CCc3nc(C(=O)Nc4cccc(C(F)(F)F)c4)oc3CC2)c1 | ? | 11µM* | ? | ?
O=C(CN1CCCc2nc(C3CC3)ncc2C1=O)NC1CCCCC1 | -27% | · | -19% | ·
COC(=O)[C@H](Cc1ccc(OC)cc1)NC(=O)[C@H]1CN(C(C)=O)CCN1S(=O)(=O)c1ccccc1 | 45µM* | 3% | i | i
COc1cccc(N2C(=O)NC(=NC3CCCCC3)C23CCN(C(=O)c2ccccc2)CC3)c1 | 32µM* | · | -4% | ·
O=C(c1cc(F)ccc1F)N1CCC(n2cc(-c3nc(-c4ccccc4)no3)nn2)CC1 | ? | -30% | ? | i
N#Cc1cccc(CN2C[C@H](O)C[C@H]2c2nc(-c3ccc4c(c3)OCO4)no2)c1 | ? | -6%[70.6 µM] | 100µM* | ?
CN1C[C@@H](NC(=O)c2ccc3ccccc3c2)C[C@H]1c1nc(-c2ccc3c(c2)OCO3)no1 | -20% | -11% | ? | i
CCN(CC)C(=O)CCc1c(C)nn(-c2cccc(C)c2)c1Oc1ccc(F)cc1F | 35µM* | -27% | 25µM* | i
COc1cccc(-c2noc(CC3CCN(C(=O)c4cc(OC)c(OC)c(OC)c4)CC3)n2)c1 | ? | -18% | 45µM* | i
CC1=C[C@@H](CNC2CCN(C)CC2)[C@H](C(C)C)C[C@H]1Cc1nc2ccc(F)cc2[nH]1 | ? | -4%[70.6 µM] | 71µM* | i

High-throughput results from PubChem.
